# Results: PMC7862700, “An all-to-all approach to the identification of sequence-specific readers for epigenetic DNA modifications on cytosine”
# Legend:
# Test in all cases: DAPPL (digital affinity profiling via proximity ligation, sequencing); 10 mM Tris-HCl pH 7.5, 50 mM NaCl, 1 mM DTT, 4% glycerol, room temperature, 30 min; GST-TFs on glutathione beads, 16-mer random dsDNA library, 0.1% formaldehyde crosslink after washing; high values mean tight binding
# FEV = target: T1, FEV (Homo sapiens, UniProt Q99581 1-238); conditions: protein: recombinant; tags: N-terminal GST; dsDNA, one strand shown
# T1 sequence: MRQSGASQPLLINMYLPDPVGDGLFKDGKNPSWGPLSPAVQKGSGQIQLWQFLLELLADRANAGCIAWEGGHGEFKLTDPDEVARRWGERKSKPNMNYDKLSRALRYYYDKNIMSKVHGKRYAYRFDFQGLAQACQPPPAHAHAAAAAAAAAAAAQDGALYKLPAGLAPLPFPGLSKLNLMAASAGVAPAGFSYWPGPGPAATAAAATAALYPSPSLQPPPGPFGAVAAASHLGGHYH
# Method in brief: (§1)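 Yeast served to express human transcription factors as GST fusions, which were then captured on glutathione beads and labelled with DNA barcodes. Pooled with a tag-only sample, they were incubated with 200 nmole of a 16-mer random double-stranded DNA library for 30 min at room temperature in Tris/NaCl/DTT/glycerol buffer, washed, crosslinked with 0.1% formaldehyde, ligated by proximity, amplified by PCR and sequenced. Dividing each hexamer's read frequency for a factor by its frequency for the tag-only sample gives the binding signal.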
# ETV5 = ETV5 (Homo sapiens, UniProt P41161 1-510); conditions: protein: recombinant; tags: N-terminal GST; dsDNA, one strand shown
# ETV5, sequence (P41161 whole entry): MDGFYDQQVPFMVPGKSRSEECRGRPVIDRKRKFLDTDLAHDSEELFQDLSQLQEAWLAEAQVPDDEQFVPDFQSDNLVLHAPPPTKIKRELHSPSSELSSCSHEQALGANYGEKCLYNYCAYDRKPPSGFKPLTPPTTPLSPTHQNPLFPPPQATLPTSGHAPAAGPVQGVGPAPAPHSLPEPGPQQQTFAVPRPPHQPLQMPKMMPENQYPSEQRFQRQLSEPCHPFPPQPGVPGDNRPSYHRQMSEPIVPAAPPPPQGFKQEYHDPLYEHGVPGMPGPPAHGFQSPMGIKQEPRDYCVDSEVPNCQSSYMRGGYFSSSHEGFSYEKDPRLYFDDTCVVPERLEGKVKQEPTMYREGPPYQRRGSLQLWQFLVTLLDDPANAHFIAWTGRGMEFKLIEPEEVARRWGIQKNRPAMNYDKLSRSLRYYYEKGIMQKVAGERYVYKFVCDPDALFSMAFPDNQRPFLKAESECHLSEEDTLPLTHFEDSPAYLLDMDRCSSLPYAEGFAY
# Method in brief: as §1
# HSF1 = HSF1 (Homo sapiens, UniProt Q00613 1-529); conditions: protein: recombinant; tags: N-terminal GST; chain copies: 3; dsDNA, one strand shown
# HSF1, sequence (Q00613 whole entry): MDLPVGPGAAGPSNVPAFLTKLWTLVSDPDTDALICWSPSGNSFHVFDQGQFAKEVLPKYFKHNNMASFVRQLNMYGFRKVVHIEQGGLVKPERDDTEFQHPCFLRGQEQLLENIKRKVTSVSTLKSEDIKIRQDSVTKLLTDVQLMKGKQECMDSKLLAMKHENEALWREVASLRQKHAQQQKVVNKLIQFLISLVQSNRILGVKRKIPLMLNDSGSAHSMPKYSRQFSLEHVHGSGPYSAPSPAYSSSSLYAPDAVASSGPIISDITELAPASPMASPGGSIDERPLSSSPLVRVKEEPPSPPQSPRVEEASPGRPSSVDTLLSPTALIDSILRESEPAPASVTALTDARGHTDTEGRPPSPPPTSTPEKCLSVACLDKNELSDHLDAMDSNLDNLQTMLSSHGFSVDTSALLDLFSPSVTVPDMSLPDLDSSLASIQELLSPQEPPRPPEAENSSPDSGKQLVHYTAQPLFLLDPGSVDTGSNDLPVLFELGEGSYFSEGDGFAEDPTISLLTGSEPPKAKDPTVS
# Method in brief: as §1
# SPIC = target: T2, SPIC (Homo sapiens, UniProt Q8N5J4 1-248); conditions: protein: recombinant; tags: N-terminal GST; dsDNA, one strand shown
# T2 sequence: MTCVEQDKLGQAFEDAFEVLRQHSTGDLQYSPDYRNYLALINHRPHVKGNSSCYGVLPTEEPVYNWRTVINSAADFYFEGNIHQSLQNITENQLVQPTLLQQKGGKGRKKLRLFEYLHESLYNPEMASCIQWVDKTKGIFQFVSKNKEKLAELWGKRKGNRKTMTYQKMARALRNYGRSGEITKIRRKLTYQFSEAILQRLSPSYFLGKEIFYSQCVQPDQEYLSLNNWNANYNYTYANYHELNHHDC
# Method in brief: as §1
# ELF4 = ELF4 (Homo sapiens, UniProt Q99607 1-663); conditions: protein: recombinant; tags: N-terminal GST; dsDNA, one strand shown
# ELF4, sequence (Q99607 whole entry): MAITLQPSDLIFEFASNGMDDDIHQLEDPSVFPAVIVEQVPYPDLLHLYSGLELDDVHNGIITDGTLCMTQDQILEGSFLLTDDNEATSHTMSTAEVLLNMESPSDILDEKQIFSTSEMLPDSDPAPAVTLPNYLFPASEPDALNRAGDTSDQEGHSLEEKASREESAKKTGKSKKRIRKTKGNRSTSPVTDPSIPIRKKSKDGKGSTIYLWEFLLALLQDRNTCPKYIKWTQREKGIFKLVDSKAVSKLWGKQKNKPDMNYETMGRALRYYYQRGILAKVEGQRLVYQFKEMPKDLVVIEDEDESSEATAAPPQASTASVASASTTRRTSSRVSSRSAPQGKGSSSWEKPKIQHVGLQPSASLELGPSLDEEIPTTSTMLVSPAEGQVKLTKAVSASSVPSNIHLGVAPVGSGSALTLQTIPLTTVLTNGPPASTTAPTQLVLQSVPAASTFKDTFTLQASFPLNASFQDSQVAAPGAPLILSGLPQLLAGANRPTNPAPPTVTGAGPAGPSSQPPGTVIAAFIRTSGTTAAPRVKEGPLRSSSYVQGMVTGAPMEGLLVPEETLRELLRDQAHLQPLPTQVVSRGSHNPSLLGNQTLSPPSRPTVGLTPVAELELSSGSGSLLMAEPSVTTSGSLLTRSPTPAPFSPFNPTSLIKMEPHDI
# Method in brief: as §1
# ELK4 = target: T3, ELK4 (Homo sapiens, UniProt P28324-2 1-405); conditions: protein: recombinant; tags: N-terminal GST; dsDNA, one strand shown
# T3 sequence: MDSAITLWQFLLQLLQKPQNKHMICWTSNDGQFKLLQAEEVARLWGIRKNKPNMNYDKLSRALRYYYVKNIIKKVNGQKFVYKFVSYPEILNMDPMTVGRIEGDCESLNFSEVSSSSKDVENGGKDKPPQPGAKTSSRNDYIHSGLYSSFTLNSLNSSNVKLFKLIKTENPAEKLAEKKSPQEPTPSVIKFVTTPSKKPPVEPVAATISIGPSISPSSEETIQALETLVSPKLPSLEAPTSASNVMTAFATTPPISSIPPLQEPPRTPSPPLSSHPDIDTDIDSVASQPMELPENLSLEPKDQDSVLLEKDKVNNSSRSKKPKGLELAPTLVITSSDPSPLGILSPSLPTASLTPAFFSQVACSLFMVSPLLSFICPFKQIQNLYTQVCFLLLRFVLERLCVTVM
# Method in brief: as §1
# ETV2 = target: T4, ETV2 (Homo sapiens, UniProt O00321 1-342); conditions: protein: recombinant; tags: N-terminal GST; dsDNA, one strand shown
# T4 sequence: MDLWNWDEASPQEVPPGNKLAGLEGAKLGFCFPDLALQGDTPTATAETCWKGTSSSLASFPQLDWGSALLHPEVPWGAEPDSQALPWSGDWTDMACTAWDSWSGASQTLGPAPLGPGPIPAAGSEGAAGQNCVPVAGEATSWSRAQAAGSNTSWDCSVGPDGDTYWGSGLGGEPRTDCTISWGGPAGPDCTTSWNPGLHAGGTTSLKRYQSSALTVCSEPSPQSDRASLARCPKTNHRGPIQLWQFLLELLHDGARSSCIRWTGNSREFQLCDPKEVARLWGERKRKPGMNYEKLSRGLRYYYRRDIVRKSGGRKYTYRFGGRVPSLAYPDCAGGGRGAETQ
# Method in brief: as §1
# ELF3 = target: T5, ELF3 (Homo sapiens, UniProt P78545 1-371); conditions: protein: recombinant; tags: N-terminal GST; dsDNA, one strand shown
# T5 sequence: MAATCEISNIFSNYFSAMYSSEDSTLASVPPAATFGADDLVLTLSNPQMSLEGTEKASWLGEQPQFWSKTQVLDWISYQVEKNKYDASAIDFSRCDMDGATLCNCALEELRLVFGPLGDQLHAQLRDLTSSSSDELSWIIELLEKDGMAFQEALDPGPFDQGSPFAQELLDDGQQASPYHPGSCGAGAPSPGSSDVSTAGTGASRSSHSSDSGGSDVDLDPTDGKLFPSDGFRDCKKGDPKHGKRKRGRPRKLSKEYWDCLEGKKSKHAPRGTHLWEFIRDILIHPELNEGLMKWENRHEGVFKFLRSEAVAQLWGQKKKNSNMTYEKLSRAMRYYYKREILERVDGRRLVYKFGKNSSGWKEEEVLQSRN
# Method in brief: as §1
# CRX = CRX (Homo sapiens, UniProt O43186 1-299); conditions: protein: recombinant; tags: N-terminal GST; dsDNA, one strand shown
# CRX, sequence (O43186 whole entry): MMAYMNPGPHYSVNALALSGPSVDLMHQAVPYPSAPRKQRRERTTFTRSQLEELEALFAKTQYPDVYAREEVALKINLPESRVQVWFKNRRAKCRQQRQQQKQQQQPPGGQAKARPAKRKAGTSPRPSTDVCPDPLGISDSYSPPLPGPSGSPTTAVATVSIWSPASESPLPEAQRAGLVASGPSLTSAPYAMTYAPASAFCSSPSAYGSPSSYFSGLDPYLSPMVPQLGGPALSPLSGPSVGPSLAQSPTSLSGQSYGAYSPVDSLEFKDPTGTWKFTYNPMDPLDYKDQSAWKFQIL
# Method in brief: as §1
# ETV1 = ETV1 (Homo sapiens, UniProt P50549 1-477); conditions: protein: recombinant; tags: N-terminal GST; dsDNA, one strand shown
# ETV1, sequence (P50549 whole entry): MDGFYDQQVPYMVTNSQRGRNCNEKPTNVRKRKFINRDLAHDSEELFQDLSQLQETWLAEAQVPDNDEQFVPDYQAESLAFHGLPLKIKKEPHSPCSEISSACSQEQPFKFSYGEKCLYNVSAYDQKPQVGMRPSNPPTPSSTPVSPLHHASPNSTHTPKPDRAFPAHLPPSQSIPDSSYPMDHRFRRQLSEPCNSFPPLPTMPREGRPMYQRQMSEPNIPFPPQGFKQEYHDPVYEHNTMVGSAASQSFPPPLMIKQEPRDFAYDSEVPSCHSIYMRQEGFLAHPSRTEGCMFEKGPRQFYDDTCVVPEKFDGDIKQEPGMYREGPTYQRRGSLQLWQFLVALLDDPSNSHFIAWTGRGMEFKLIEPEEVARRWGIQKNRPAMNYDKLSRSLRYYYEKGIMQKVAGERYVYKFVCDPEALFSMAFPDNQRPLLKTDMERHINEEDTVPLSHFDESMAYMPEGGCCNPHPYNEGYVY
# Method in brief: as §1
# ERF = target: T6, ERF (Homo sapiens, UniProt P50548 1-548); conditions: protein: recombinant; tags: N-terminal GST; dsDNA, one strand shown
# T6 sequence: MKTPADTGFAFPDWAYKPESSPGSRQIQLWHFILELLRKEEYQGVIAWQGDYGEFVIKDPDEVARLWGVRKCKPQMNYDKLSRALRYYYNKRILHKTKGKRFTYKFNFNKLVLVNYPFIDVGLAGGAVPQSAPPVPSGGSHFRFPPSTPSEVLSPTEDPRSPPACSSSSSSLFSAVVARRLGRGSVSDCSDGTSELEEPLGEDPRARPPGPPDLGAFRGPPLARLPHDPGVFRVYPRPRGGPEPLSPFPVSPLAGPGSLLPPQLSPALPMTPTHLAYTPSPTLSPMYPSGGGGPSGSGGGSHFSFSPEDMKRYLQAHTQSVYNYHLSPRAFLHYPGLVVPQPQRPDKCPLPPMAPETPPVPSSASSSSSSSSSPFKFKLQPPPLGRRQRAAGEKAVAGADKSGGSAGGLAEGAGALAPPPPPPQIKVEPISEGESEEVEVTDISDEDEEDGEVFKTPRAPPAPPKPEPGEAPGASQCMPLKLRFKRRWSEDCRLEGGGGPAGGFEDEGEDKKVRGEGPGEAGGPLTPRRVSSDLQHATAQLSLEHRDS
# Method in brief: as §1
# ETV3L = target: T7, ETV3L (Homo sapiens, UniProt Q6ZN32 1-361); conditions: protein: recombinant; tags: N-terminal GST; dsDNA, one strand shown
# T7 sequence: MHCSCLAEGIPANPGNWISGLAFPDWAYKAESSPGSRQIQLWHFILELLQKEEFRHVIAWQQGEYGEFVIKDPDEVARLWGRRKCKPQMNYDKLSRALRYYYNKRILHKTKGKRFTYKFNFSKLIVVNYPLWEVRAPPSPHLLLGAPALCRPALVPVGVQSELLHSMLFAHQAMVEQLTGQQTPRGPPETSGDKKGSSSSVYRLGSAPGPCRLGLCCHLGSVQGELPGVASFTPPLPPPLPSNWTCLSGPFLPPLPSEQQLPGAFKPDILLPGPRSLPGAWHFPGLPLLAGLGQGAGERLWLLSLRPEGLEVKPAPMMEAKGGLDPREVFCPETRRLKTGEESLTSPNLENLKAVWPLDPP
# Method in brief: as §1
# ETS2 = target: T8, ETS2 (Homo sapiens, UniProt P15036 1-469); conditions: protein: recombinant; tags: N-terminal GST; dsDNA, one strand shown
# T8 sequence: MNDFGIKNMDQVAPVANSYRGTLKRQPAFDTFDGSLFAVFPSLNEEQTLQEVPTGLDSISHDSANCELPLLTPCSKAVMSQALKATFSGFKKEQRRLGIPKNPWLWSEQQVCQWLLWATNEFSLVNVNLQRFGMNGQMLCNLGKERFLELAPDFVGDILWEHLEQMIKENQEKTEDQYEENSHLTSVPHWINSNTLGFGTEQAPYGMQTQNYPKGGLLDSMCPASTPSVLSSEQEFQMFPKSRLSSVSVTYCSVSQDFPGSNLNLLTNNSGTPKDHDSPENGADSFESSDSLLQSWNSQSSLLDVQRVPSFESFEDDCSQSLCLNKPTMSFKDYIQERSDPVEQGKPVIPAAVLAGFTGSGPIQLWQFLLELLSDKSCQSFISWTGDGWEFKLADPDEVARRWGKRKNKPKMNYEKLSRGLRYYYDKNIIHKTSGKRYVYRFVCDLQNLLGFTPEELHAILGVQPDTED
# Method in brief: as §1
# SPDEF = target: T9, SPDEF (Homo sapiens, UniProt O95238 1-335); conditions: protein: recombinant; tags: N-terminal GST; dsDNA, one strand shown
# T9 sequence: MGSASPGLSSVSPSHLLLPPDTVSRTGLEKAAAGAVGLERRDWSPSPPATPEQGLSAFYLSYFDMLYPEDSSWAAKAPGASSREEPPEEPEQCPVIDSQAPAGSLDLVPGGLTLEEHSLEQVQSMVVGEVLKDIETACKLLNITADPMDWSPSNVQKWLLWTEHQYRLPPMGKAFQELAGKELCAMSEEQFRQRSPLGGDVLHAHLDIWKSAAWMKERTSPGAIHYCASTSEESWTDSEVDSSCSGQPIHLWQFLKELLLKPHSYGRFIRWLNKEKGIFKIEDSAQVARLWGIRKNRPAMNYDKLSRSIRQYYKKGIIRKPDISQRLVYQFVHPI
# Method in brief: as §1
# ETV7 = target: T10, ETV7 (Homo sapiens, UniProt Q9Y603 1-341); conditions: protein: recombinant; tags: N-terminal GST; dsDNA, one strand shown
# T10 sequence: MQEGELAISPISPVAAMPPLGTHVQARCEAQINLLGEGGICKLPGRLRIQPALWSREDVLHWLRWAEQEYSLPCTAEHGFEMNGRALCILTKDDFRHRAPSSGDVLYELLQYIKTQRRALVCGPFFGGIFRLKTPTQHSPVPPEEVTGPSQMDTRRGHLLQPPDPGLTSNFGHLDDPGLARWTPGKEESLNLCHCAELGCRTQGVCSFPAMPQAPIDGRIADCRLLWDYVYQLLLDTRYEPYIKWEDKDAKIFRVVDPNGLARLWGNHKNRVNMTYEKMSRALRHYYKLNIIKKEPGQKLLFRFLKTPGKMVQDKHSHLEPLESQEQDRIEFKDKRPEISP
# Method in brief: as §1
# ELF5 = target: T11, ELF5 (Homo sapiens, UniProt Q9UKW6-2 1-255); conditions: protein: recombinant; tags: N-terminal GST; dsDNA, one strand shown
# T11 sequence: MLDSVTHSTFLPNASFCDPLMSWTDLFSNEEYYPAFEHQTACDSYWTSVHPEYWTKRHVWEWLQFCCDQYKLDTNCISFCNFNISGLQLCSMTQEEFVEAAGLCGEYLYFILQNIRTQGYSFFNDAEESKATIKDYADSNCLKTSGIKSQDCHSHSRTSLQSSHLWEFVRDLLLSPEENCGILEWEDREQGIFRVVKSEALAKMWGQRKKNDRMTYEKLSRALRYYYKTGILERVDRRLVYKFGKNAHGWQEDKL
# Method in brief: as §1
# ETV3 = target: T12, ETV3 (Homo sapiens, UniProt P41162-2 1-143); conditions: protein: recombinant; tags: N-terminal GST; dsDNA, one strand shown
# T12 sequence: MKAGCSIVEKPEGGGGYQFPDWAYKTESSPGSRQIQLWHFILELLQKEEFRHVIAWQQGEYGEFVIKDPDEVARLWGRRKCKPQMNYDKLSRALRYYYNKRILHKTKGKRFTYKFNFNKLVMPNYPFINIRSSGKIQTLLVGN
# Method in brief: as §1
# ETV6 = ETV6 (Homo sapiens, UniProt P41212 1-452); conditions: protein: recombinant; tags: N-terminal GST; dsDNA, one strand shown
# ETV6, sequence (P41212 whole entry): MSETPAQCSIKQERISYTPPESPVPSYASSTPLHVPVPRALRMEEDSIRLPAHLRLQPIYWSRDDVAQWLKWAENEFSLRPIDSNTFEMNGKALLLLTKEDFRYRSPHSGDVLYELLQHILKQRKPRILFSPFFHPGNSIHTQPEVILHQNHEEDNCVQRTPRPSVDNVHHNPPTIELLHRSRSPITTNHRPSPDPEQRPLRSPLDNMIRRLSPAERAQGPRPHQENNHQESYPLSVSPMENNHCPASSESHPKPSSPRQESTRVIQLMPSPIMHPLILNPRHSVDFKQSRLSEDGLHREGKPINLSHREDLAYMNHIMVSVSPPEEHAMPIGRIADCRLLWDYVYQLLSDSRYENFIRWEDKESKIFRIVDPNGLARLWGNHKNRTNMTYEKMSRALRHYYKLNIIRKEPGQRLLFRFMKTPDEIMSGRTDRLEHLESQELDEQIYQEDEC
# Method in brief: as §1
sequence,measurement,setting,value
ATTTCC,binding signal,FEV,"6.05 fold enrichment (6-mer frequency, TF over GST control)"
same,binding signal,ETV5,"4.48 fold enrichment (6-mer frequency, TF over GST control)"
same,binding signal,HSF1,"1.66 fold enrichment (6-mer frequency, TF over GST control)"
same,binding signal,SPIC,"4.21 fold enrichment (6-mer frequency, TF over GST control)"
same,binding signal,ELF4,"3.62 fold enrichment (6-mer frequency, TF over GST control)"
same,binding signal,ELK4,"3.35 fold enrichment (6-mer frequency, TF over GST control)"
same,binding signal,ETV2,"4 fold enrichment (6-mer frequency, TF over GST control)"
same,binding signal,ELF3,"3.48 fold enrichment (6-mer frequency, TF over GST control)"
same,binding signal,CRX,"1.5 fold enrichment (6-mer frequency, TF over GST control)"
same,binding signal,ETV1,"4.04 fold enrichment (6-mer frequency, TF over GST control)"
same,binding signal,ERF,"3.64 fold enrichment (6-mer frequency, TF over GST control)"
same,binding signal,ETV3L,"3.98 fold enrichment (6-mer frequency, TF over GST control)"
same,binding signal,ETS2,"4.24 fold enrichment (6-mer frequency, TF over GST control)"
same,binding signal,SPDEF,"3.68 fold enrichment (6-mer frequency, TF over GST control)"
same,binding signal,ETV7,"3.78 fold enrichment (6-mer frequency, TF over GST control)"
same,binding signal,ELF5,"6.17 fold enrichment (6-mer frequency, TF over GST control)"
same,binding signal,ETV3,"4.45 fold enrichment (6-mer frequency, TF over GST control)"
same,binding signal,ETV6,"4.99 fold enrichment (6-mer frequency, TF over GST control)"
